# Source: PubChem BioAssay
# Rows were chosen to be rich in hits. Some 2.4% of all compounds tested hit in one or more screens of this group.
# D2 ag-1: HTS Assay for Allosteric Agonists of the Human D2 Dopamine Receptor: Primary Screen for Agonists; D(2) dopamine receptor (Homo sapiens), P14416; HEK293 T-REx D2 cells, calcium flux agonist mode; activation, % at 2 µM; 340,000 tested, 0.53% active;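 active = activation over 3 SD above normal in the single-dose calcium agonist read, cut at about 30% in these data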; note: 0% is about no effect
# Target sequence (P14416 whole entry, looked up): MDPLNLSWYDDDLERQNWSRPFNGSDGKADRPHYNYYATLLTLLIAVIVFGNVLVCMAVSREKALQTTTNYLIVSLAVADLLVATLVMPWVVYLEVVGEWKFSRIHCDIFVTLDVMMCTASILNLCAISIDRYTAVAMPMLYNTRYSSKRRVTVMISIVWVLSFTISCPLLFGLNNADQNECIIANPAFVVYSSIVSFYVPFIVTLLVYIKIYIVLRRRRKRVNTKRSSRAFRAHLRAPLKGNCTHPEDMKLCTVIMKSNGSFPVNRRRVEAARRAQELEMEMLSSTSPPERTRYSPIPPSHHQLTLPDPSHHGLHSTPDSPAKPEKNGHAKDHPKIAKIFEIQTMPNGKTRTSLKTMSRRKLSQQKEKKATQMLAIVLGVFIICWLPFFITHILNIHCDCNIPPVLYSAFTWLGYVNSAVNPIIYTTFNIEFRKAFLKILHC
#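 Calcium-flux readout, 1 cycle/sec over 180 s following compound pin transfer, in inducible HEK293 Trex D2 cells (force-coupled); dopamine controls included. Positive calcium responses during this window marked compounds as potential agonists.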
# D2 PAM-1: HTS Assay for Positive Allosteric Modulators of the Human D2 Dopamine Receptor: Primary Screen for Potentiators | 340,000 tested, 0.34% active | potentiation, % at 10 µM | HEK293 T-REx D2, calcium flux, EC20 dopamine potentiation;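 active = potentiation over 3 SD above the plate norm, cut at about 30% in these data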; note: 0% is about no effect
#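 Using a no-wash calcium dye in inducible, force-coupled HEK293 Trex cells expressing D2, we tracked fluorescence each second for 180 s after compound, then for 180 s after EC20 dopamine to detect augmented signalling.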
# D2 PAM-2: Beta-Arrestin HTS for Positive Allosteric Modulators of the Human D2 Dopamine Receptor: Potentiators; D(2) dopamine receptor (Homo sapiens), P14416; DiscoveRx D2 beta-arrestin cells, luminescence, 90 min; 100% = 57 uM dopamine signal; potentiation, % (no concentration beside the values); 360,000 tested, 0.23% active; AID 624464, 2012; in the data active = potentiation above about 50%; inconclusive = mostly about 30% to 49%
#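 PathHunter D2 cells, attached overnight at 37 deg C, received compound in DMSO plus dopamine at EC20 (50 nM final) for 90 min at 37 deg C. Beta-arrestin recruitment was read as luminescence after 1 h with detection reagent at ambient temperature.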
# D2 antag: HTS Assay for Allosteric Antagonists of the Human D2 Dopamine Receptor: Primary Screen for Antagonists. D(2) dopamine receptor (Homo sapiens), P14416. HEK293 TREx D2 cells, calcium flux, dopamine EC80. inhibition, % at 10 µM. 340,000 tested, 2% active. AID 485344, 2010; in the data active = inhibition above about 30%; inactive = below that, where a call was filed; note: 0% is about no effect
#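 Inhibition of EC80 dopamine-driven calcium flux, recorded kinetically, defines activity here; cells are a tetracycline-induced HEK293 T-REx line expressing force-coupled D2.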
# D2 ag-2: Beta-Arrestin HTS for Positive Allosteric Modulators of the Human D2 Dopamine Receptor: Agonists. 360,000 tested, 0.084% active. D(2) dopamine receptor (Homo sapiens), P14416. AID 624465, 2012. DiscoveRx PathHunter D2 beta-arrestin, luminescence, 90 min; 100% = 57 uM dopamine signal. activation, % (concentration not given with the values); in the data active = activation above about 40%; inconclusive = between about 15% and that limit
#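 DiscoveRx PathHunter D2 beta-arrestin cells (2,100/well) attached overnight, then compound-stimulated 90 min at 37 C in HBSS/10 mM HEPES/0.1% Tween-20 buffer; beta-galactosidase complementation read by luminescence after 1 h at ambient temperature. Dopamine 57 uM final (EC100) as control.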
# Active calls of the source: *; ? = inconclusive; . = no result shown.
SMILES,D2 ag-1,D2 PAM-1,D2 PAM-2,D2 antag,D2 ag-2
Cc1nn(C)c(C(=O)NNC(=S)NCc2ccco2)c1Cl,-1,34*,-23,-17,-4
COc1ccc(NC(=O)COc2ccc(C(=O)NC3CCCc4ccccc43)cc2OC)cc1 (stereo not drawn),-2,36*,3,-2,-1
COc1ccc(-c2nn(-c3ccccc3)cc2C(=O)NCCCn2ccnc2)cc1,-1,-24,-24,30*,-1
CC(C)c1ccc(NC(=O)C2CC(=O)N=C(N)S2)cc1 (stereo not drawn),0,20,109*,-3,?
COc1ccc(C(CNC(=O)c2ccc(-c3ccccc3Cl)o2)N2CCOCC2)cc1 (stereo not drawn),1,-39,-40,66*,-4
CCn1c(C)c(C(=O)c2ccccc2)c(C#N)c1C(=O)O,-1,-10,-2,33*,0
O=[N+]([O-])c1cc2c(cc1CN1CCN(c3ccccc3F)CC1)OCO2,6,-11,-2,0,-3
NC(N)=NC(N)=Nc1cccc2ccccc12,1,3,-3,4,6
CCN(CC(=O)NC(c1ccccc1)c1ccccc1)Cc1nc2ccccc2c(=O)[nH]1,6,-14,-11,32*,-3
Cc1ccc(OCC(=O)N(Cc2ccco2)Cc2ccco2)cc1C,-1,.,.,.,.
OC(c1ccc2ccccc2c1)c1ncc(-c2ccc(C(F)(F)F)cc2)[nH]1 (stereo not drawn),.,.,10,.,3
Cc1ccc(CCNC(=O)CCCn2c(=O)c3cccn3c3ccc(F)cc32)cc1,0,2,.,.,.
Cc1ccc(C(=O)NCC(C)(C)O)cc1,0,19,-2,38*,-2
CC(C)C#Cc1cnc2c(c1)C(=O)N([C@H](C)CO)C[C@@H](C)[C@H](CN(C)C(=O)Nc1ccccc1F)O2,.,.,7,.,-7
COc1ccc(C(c2nnnn2C2CCCCC2)N2CCN(c3ccc(OC)cc3)CC2)cc1 (stereo not drawn),0,3,-21,-8,-4
CN1CCN(c2ccccc2NC(=O)COc2ccccc2)CC1,0,-4,-12,-22,0
Cc1cc(O)ccc1NC(=O)CCN1C(=O)c2ccc([N+](=O)[O-])cc2C1=O,-1,4,73*,27,?
CS(=O)(=O)N1CCN(c2cnn(-c3ccccc3)c(=O)c2Cl)CC1,0,14,-2,8,1
CCOC(=O)c1c(C)n(-c2ccc(C)cc2)c2ccc(OCC(O)CNCC3CCCO3)cc12 (stereo not drawn),0,-8,-19,-4,-11
O=C(CCC(=O)Nc1ccccc1)N/N=C/C=C/c1ccccc1,0,-10,-2,30*,1
COc1cccc(NC(=O)C2CCCN2C(=O)Nc2cccc(F)c2)c1 (stereo not drawn),0,-2,3,2,-2
COc1ccc(CCNC(=O)C2CCN(c3nc4ccccc4nc3C(F)(F)F)CC2)cc1OC,0,3,.,.,.
NC1=NC2(CCCC2)n2c(nc3ccccc32)N1,0,1,-9,2,-3
CC1CCn2c(nc3cc(C(=O)NCc4ccccc4)ccc32)C1 (stereo not drawn),1,7,.,.,.
COc1ccc(Cl)cc1C(=O)NCCS(=O)(=O)N1CCN(c2ccccc2OC)CC1,.,-11,.,.,.
SMILES,D2 ag-1,D2 PAM-1,D2 PAM-2,D2 antag,D2 ag-2
COc1ccc(NS(=O)(=O)c2cc(NC(=O)CCNC(C)=O)ccc2N2CCCCC2)cc1,0,4,-2,37*,2
COc1ccc(NC(=O)CSc2ccc(-c3ccccn3)nn2)cc1OC,1,1,?,-13,54*
Cc1ccc(-c2nn(-c3cccc(F)c3)cc2CN2CCN(c3ccccn3)CC2)o1,7,-26,-18,80*,-4
CC(C)C[C@@H](CO)N1CCN(Cc2ccccc2)CCC1=O,.,1,-9,.,-3
Cc1ccc(C)c(-c2nc3cc(N)ccc3o2)c1,1,33*,-17,-7,-6
COc1ccc(Cl)cc1NC(=S)N1CCN(c2ccccn2)CC1,21,-8,-4,35*,2
Cc1ccc(C(=O)N/C(=C/c2ccco2)C(=O)OCN2C(=O)c3ccccc3C2=O)cc1,-3,0,-23,4,-5
COc1ccccc1NC(=O)NCC1(N(C)C)CCCCC1,0,-17,-16,59*,-4
CN(c1ccc(C(=O)Nc2ccc(CC#N)cc2)cc1)S(C)(=O)=O,0,4,0,41*,-3
O=C1CC(c2ccc(Cl)cc2)CC(O)=C1C=NCCN1CCNCC1 (stereo not drawn),1,1,.,53*,.
Cc1ccc(C2=NN(C(=O)CSc3nnnn3C)C(c3ccco3)C2)cc1 (stereo not drawn),0,4,-5,43*,-3
CC(C)(C)c1cc(C(=O)NNC(=O)Nc2cccc(Cl)c2)n(Cc2ccccc2)n1,1,-14,-21,50*,-5
Cc1ccc(NC2=C/C(=N/S(=O)(=O)c3cccs3)c3ccccc3C2=O)cc1C,1,0,76*,-6,?
O=C(c1cccc(S(=O)(=O)N2CCOCC2)c1)N1CCN(S(=O)(=O)c2cccs2)CC1,4,-1,-6,42*,-3
c1ccc2c(NC3CCCC3)nnc(NC3CCCC3)c2c1,16,-23,-43,49*,-3
Fc1ccc(N2CCN(c3ncnc4c3nc3n4CCCC3)CC2)cc1,0,1,.,.,.
CC(=O)N1CCN(c2ccc([N+](=O)[O-])cc2)CC1,0,4,-6,-4,-1
O=C(ONC1=NCCCCC1)c1c(F)cccc1F,0,1,65*,13,?
CCN(C(=O)c1ccc2c(c1)OCO2)C1CCS(=O)(=O)C1 (stereo not drawn),1,-18,-15,39*,-2
C=CCNC(=O)c1ccccc1NC(=O)COc1ccccc1,0,-2,-6,59*,-2
CS(=O)(=O)c1ccccc1-c1nnc(-c2ccc(Cl)cc2)o1,0,-2,-4,19,0
C[C@@H]1CN([C@@H](C)CO)C(=O)CCCn2nncc2CO[C@@H]1CN(C)C(=O)Nc1cccc(C(F)(F)F)c1,.,.,6,.,1
O=C(c1ccc(F)cc1)C1CCN(Cc2ccccc2F)CC1,.,.,-20,.,-7
N#CC1(NC(=O)COC(=O)C2=COCCO2)CCCCC1,0,3,-4,50*,-5
